The structures appear in SMILES notation. Potency and affinity values are given separately. Inconclusive results are not listed. Where a call stands in place of a potency, no number is given. Activity calls are given as the source filed them.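 The calls were made as follows: active = compound whose fitted half-maximal potency lies at or below double its highest tested dose in every test; inconclusive = tests disagree, or a flat partial loss, or a poor fit; inactive = every test inactive.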

Data on 22 compounds can be found in PubChem BioAssay AID1117291 (Broad Institute, 2014).

A short description of this assay: hepatoma cell viability loss – CellTiter-Glo luminescence, dry powder, set 20, cytotoxicity control, dose response (AID 1117291). For orientation: Cellular ATP, detected with luciferase, serves as a proxy for viable cell number.

For `O=S(=O)(Nc1cc(C(F)(F)F)ccc1N1CCCCC1)c1ccc(Cl)cc1`, the outcome was inactive. As for `COc1ccc(C(=O)Nc2cc(F)ccc2N2CCCCC2)cc1S(=O)(=O)O`, the entry is “inactive”; as for `COc1ccc(C(=O)Nc2cc(C(F)(F)F)ccc2N2CCOCC2)cc1S(=O)(=O)O`, “inactive”.

Turning to `COc1ccc(C(=O)Nc2cc(C(F)(F)F)ccc2N2CCCCC2)cc1S(=O)(=O)O`, the outcome was inactive. As for `COc1cccc(NC(=O)NC2(C(=O)N3CCN(C(C)=O)CC3)CCCCC2)c1`, the entry is “inactive”; as for `CC(=O)N1CCN(C(=O)C2(NC(=O)NC(C)(C)C)CCCCC2)CC1`, “inactive”; as for `CC(=O)N1CCN(C(=O)C2(NC(=O)Nc3ccccc3C(F)(F)F)CCCCC2)CC1`, “inactive”. As for `CC(=O)N1CCN(C(=O)C(C)(C)NC(=O)Nc2ccc(C)cc2)CC1`, the compound was classed as inactive.

`CC(=O)N1CCN(C(=O)C2(NC(=O)Nc3ccc(C(F)(F)F)cc3)CCCC2)CC1`: the call was inactive. As for `Cc1ccc(NC(=O)NC2(C(=O)N3CCOCC3)CCCCC2)cc1`, the result was inactive. The result for `CC(=O)N1CCN(C(=O)C2(NC(=O)Nc3cccc(C(F)(F)F)c3)CCCCC2)CC1` reads “inactive”. As for `COc1ccc(C(=O)O)cc1S(=O)(=O)Nc1cc(C(F)(F)F)ccc1N(C)C`, the entry is “inactive”; as for `COc1ccc(C(=O)O)cc1S(=O)(=O)Nc1cc(C(F)(F)F)ccc1N1CCCCC1`, “inactive”. As for `CC(=O)N1CCN(C(=O)C2(NC(=O)Nc3ccc(C(C)C)cc3)CCCCC2)CC1`, the entry is “inactive”; as for `N#Cc1ccc(S(=O)(=O)Nc2cc(C(F)(F)F)ccc2N2CCCCC2)cc1`, “inactive”. Take `CC(=O)N1CCN(C(=O)C2(NC(=O)Nc3ccc(F)cc3)CCCCC2)CC1`: the compound was classed as inactive. Regarding `CC(=O)N1CCN(C(=O)C2(NC(=O)Nc3ccc(C)cc3)CC2)CC1`, the compound was classed as inactive. With `CC(=O)N1CCN(C(=O)C2CCCN2C(=O)Nc2ccc(C)cc2)CC1` (configuration not stated), the result was inactive.

As to `O=S(=O)(Nc1cc(C(F)(F)F)ccc1N1CCCCC1)c1ccc(F)cc1`, the result was inactive. The result for `CC(=O)N1CCN(C(=O)CNC(=O)Nc2ccc(C)cc2)CC1` reads “inactive”; that for `CC(=O)N1CCN(C(=O)C2(NC(=O)NCCc3ccccc3)CCCCC2)CC1`, “inactive”; that for `CC(=O)N1CCN(C(=O)C2(NC(=O)Nc3cccc(F)c3)CCCCC2)CC1`, “inactive”.
